Data: PubChem BioAssay AID1159580 (chemical genetic matrix, 2015)
Several values for one entry are separate records, joined by “and”; a condition that tells them apart may be missing. Equal values may be shown once. The campaign covered roughly 5,500 compounds. About 2,000 (36%) were called active. About 18% were inconclusive and are not listed. Rule as the data show it: active = normalized growth mostly below about 0.91 (no sharp cut-off); inconclusive = no clear call, values can overlap the other calls; inactive = mostly above about 0.92. Some of the results follow.

Experiment: chemical genetic growth profiling, strain panel (AID 1159580);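 also: tested at 20 µM; growth read once vehicle control cultures reached saturation at 30 °C; 1 = growth at the plate median or of vehicle wells; lower values mean less growth of the strain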
Settings: S. cerevisiae deletion strains, growth OD

Measured: normalized growth

CC(=O)S[C@@H]1CC2=CC(=O)CC[C@]2(C)[C@H]2CC[C@@]3(C)[C@@H](CC[C@@]34CCC(=O)O4)C12 (some centres undefined)
inactive: locus YAL013W, strain DEP1, hits give low values 1 | locus YAL021C, strain ccr4, hits give low values 1.01 | locus YAL026C, strain drs2, hits give low values 1.01 | locus YAL030W, strain snc1, hits give low values 1.01 | locus YBL061C, strain skt5, hits give low values 1.02 | locus YBR009C, strain hhf1, hits give low values 0.98 | locus YBR021W, strain FUR4, hits give low values 0.992 | locus YBR023C, strain chs3, hits give low values 1.01 | locus YBR171W, strain sec66, hits give low values 1.03 | locus YBR229C, strain ROT2, hits give low values 0.997 | locus YBR231C, strain swc5, hits give low values 1.04 | locus YBR279W, strain paf1, hits give low values 1.01 | locus YCL011C, strain gbp2, hits give low values 0.984 | locus YCL016C, strain dcc1, hits give low values 0.993 | locus YCL029C, strain bik1, hits give low values 1.03 | locus YCL061C, strain MRC1, hits give low values 1.04 | locus YCL069W, strain vba3, hits give low values 1.01 | locus YCR088W, strain abp1, hits give low values 1.01 | locus YDL005C, strain med2, hits give low values 1.01 | locus YDL035C, strain GPR1, hits give low values 1.01 | locus YDL040C, strain nat1, hits give low values 1.01 | locus YDL074C, strain BRE1, hits give low values 1.01 | locus YDL101C, strain DUN1, hits give low values 1.01 | locus YDL134C, strain PPH21, hits give low values 1.01 | locus YDL185W, strain tfp1, hits give low values 1.01 | locus YDL192W, strain arf1, hits give low values 1.03 | locus YDR001C, strain nth1, hits give low values 1 | locus YDR069C, strain doa4, hits give low values 1.03 | locus YDR101C, strain arx1, hits give low values 1.03 | locus YDR137W, strain rgp1, hits give low values 1 | locus YDR150W, strain NUM1, hits give low values 1 | locus YDR159W, strain sac3, hits give low values 0.972 | locus YDR162C, strain NBP2, hits give low values 1 | locus YDR195W, strain ref2 1.05 | locus YDR297W, strain sur2, hits give low values 1.02 | locus YDR318W, strain mcm21, hits give low values 1.02 | locus YDR334W, strain swr1, hits give low values 1 | locus YDR335W, strain msn5, hits give low values 1.02 | locus YDR388W, hits give low values 1.03 | locus YDR392W, strain spt3, hits give low values 0.951 | locus YDR502C, strain sam2, hits give low values 1.02 | locus YEL003W, strain gim4, hits give low values 1.01 | locus YEL037C, strain rad23, hits give low values 1.01 | locus YEL061C, strain CIN8 (second series), hits give low values 1.01 | locus YEL061C, strain CIN8, hits give low values 0.963 | locus YER015W, strain faa2, hits give low values 1.02 | locus YER016W, strain bim1, hits give low values 1 | locus YER110C, hits give low values 1.03 | locus YER111C, strain swi4, hits give low values 1.01 | locus YER155C, strain BEM2 (second series), hits give low values 1.07 | locus YER155C, strain BEM2, hits give low values 1.01 | locus YER167W, strain BCK2, hits give low values 1.01 | locus YFR010W, strain ubp6, hits give low values 1.02 | locus YGL078C, strain dbp3, hits give low values 1.03 | locus YGL086W, strain mad1, hits give low values 0.998 | locus YGL167C, strain pmr1, hits give low values 1.03 | locus YGL173C, strain kem1, hits give low values 1.02 | locus YGL227W, strain vid30, hits give low values 0.997 | locus YGL240W, strain doc1, hits give low values 1.05 | locus YGL248W, strain PDE1, hits give low values 1.01 | locus YGL253W, strain hxk2, hits give low values 0.97 | locus YGR078C, strain PAC10, hits give low values 0.984 | locus YGR135W, strain pre9, hits give low values 1.02 | locus YGR252W, strain gcn5, hits give low values 1 | locus YHR013C, strain ard1, hits give low values 1.01 | locus YHR027C, strain rpn1, hits give low values 1.01 | locus YHR030C, strain SLT2, hits give low values 0.996 and 1.06 | locus YHR079C, strain IRE1 (second series), hits give low values 1.03 | locus YHR079C, strain IRE1, hits give low values 1.08 | locus YHR094C, strain hxt1, hits give low values 1.03 | locus YHR129C, strain ARP1, hits give low values 1 | locus YHR142W, strain chs7, hits give low values 1 | locus YHR200W, strain rpn10, hits give low values 1.02 | locus YIL066C, strain RNR3, hits give low values 1 | locus YIL073C, strain SPO22, hits give low values 1.05 | locus YIL125W, strain kgd1, hits give low values 1.02 | locus YIR030C, strain dcg1, hits give low values 1.02 | locus YJL092W, strain hpr5, hits give low values 1.01 | locus YJL095W, strain BCK1 (second series), hits give low values 0.996 | locus YJL095W, strain BCK1, hits give low values 1 and 1.02 | locus YJL115W, strain asf1, hits give low values 1.02 | locus YJL129C, strain trk1, hits give low values 1.02 | locus YJL134W, strain LCB3, hits give low values 1 | locus YJL154C, strain vps35, hits give low values 1.02 | locus YJL164C, strain tpk1, hits give low values 0.983 | locus YJL166W, strain qcr8, hits give low values 1.04 | locus YJL168C, strain set2, hits give low values 1.02 | locus YJL187C, strain SWE1 (second series), hits give low values 1 | locus YJL187C, strain SWE1, hits give low values 1.02
